Assay outcomes from PubChem BioAssay.
Compounds with a hit are over-represented: about 19% of the library has one in this group of screens.
DT40 TDP1 CPT: growth inhibition of DT40 Tdp1-/-;hTDP1 cells with camptothecin (screen for TDP1 inhibitors) | chicken DT40 Tdp1-/-;hTDP1 cells + 20 nM CPT, ATP luminescence, 48 h | Potency, µM (highest dose often 46.2 µM), without a hit: at the highest dose activity change, negative = growth inhibition, most hits filed as inhibitors | hit rate 12% among 420,000 | AID 686979; also: potency is read from the fitted curve at half-maximal effect; % is scaled to controls: 0 for no effect and ±100 for the full control effect; nearly all actives have a fitted effect of over 55% in size
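Cell growth measured by CellTiter-Glo luminescence after a minimum 48 h, 37 C compound exposure with 20 nM CPT in Tdp1-knockout DT40 cells stably expressing hTDP1, seeded 400/well; qHTS titration format.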
DT40 TDP1 no CPT: qHTS for Inhibitors of human tyrosyl-DNA phosphodiesterase 1 (TDP1): qHTS in cells in absence of CPT; hit rate 15% among 420,000; Potency, µM (highest dose often 46.2 µM), without a hit: top-dose activity change, negative = growth inhibition, usual class: inhibitors; DT40 Tdp1-/- hTDP1 cells, no CPT, ATP luminescence, 48 h; also: potency is read from the fitted curve at half-maximal effect; % is scaled to controls: 0 for no effect and ±100 for the full control effect; nearly all actives have a fitted effect of over 55% in size
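DT40 Tdp1-/-;hTDP1 cells, no CPT (DMSO vehicle only), 400 cells/well; compounds pin-transferred; ≥48 hr, 37 °C; CellTiter-Glo 30 min RT dark, luminescence read.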
S-ASM inh: inhibitors of human secretory acid sphingomyelinase; hit rate 0.006% among 340,000; Potency, µM (doses to about 57.5 µM), without a hit: at the top dose activity change, negative = inhibition, usual class: inhibitors; AID 504937; placental ASM, HMU-PC fluorogenic substrate, 60 min; also: potency is read from the fitted curve at half-maximal effect
Target sequence (P17405 47-631 limits assumed): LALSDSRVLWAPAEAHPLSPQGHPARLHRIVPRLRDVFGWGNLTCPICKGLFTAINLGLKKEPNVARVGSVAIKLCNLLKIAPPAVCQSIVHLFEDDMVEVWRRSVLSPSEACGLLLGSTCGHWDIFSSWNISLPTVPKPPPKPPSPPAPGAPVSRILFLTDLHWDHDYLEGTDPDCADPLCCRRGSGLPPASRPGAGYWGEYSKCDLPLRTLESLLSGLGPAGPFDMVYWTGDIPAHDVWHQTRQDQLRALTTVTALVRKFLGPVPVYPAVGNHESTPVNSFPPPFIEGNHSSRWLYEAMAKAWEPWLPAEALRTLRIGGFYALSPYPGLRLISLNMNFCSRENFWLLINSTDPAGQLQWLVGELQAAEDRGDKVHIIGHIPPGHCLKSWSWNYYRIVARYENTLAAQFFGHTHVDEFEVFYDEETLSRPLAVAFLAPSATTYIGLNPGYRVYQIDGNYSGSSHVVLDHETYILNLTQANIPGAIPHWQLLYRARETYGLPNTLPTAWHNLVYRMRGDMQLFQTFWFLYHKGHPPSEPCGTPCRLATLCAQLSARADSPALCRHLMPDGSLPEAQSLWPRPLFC
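HMU-PC0 cleavage (9 uM final) by human placental ASM, 60 min at 37 °C following 10 min compound exposure at RT; stopped at pH 10, fluorescence Ex 386/Em 447 nm.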
IL-1B inflam inh: inhibitors of inflammasome signaling (IL-1 beta secretion) | THP-1 LPS/ATP IL-1B secretion, AlphaLISA, 16 h; active compounds read low | activity change, % at 57.5 µM | hit rate 4.7% among 360,000 | AID 743279; in the data active = activity change below about -50%; inconclusive = mostly about -30% to -49%; also: % is scaled to controls: 0 for no effect and ±100 for the full control effect
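THP-1 cells pretreated 1 hr with compounds (up to 57.5 uM final), then stimulated with LPS (250 ng/mL final) plus ATP (1.25 mM final); secreted IL-1B measured by AlphaLISA after 16 hr, decreased signal indicating inhibition.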
HepG2 tox: HepG2 cytotoxicity, counter-screen for TGF-b inhibitors; HepG2 CAGA-GFP viability, ATP luminescence, 18 h; Potency, µM (series often up to 46.1 µM), for the others: at the highest dose activity change, negative = cytotoxicity, usual class: cytotoxic; hit rate 0.76% among 410,000; also: potency is read from the fitted curve at half-maximal effect
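HepG2 CAGA-GFP cells (1000/well, DMEM with 1% FBS) received compound, then TGF-beta at 500 pg/mL final, and were incubated 18 hours at 37 degrees C. Viability was read by CellTiter-Glo luminescence. Media-only wells were set as complete cell-killing and DMSO as no toxicity.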
TGFb inhibitor: inhibitors of TGF-b signaling. Potency, µM (top dose mostly 46.1 µM), for the others: at the top dose activity, negative = inhibition, actives largely listed as inhibitors. HepG2 CAGA-GFP TGF-b/SMAD3 reporter, GFP fluorescence, 18 h; TGF-beta stimulated, 500 pg/mL final. hit rate 1.2% among 410,000; also: potency is read from the fitted curve at half-maximal effect; % is scaled to controls: 0 for no effect and ±100 for the full control effect; nearly all actives have a fitted effect of over 65% in size
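Cell-based qHTS in HEPG2 carrying a CAGA-GFP Smad reporter; compounds added before 500 pg/mL final TGF-beta, 18 h incubation at 37 degrees C, GFP fluorescence quantified per cell by imaging cytometry.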
An asterisk follows results filed as active; i = inactive; ? = inconclusive; · = no result shown. Unless noted, calls follow the shape of the dose curve; as a rule, active = well fitted curve in the direction sought with a large enough effect; inconclusive = small, poorly fitted or top-dose-only effect, or another doubt; inactive = no such curve, though single readings can be large; an effect the other way counts as inactive or inconclusive.

SMILES	DT40 TDP1 CPT	DT40 TDP1 no CPT	S-ASM inh	IL-1B inflam inh	HepG2 tox	TGFb inhibitor
S=C(NCc1ccccc1)Nc1nccs1	5.2µM*	4.6µM*	-4%	51	-4%	-8%
COc1cc(CN2c3ccc(Br)cc3C(=O)CS2(=O)=O)cc(OC)c1	?	?	·	·	-59%	11µM*
COc1ccc(NC(=O)NC(C)c2ccc3c(c2)OCO3)c(OC)c1 (stereo unspecified)	-3%	-20%	0%	3	-9%	2%
O=C(COc1ccccc1)Nc1nc(-c2ccncc2)cs1	21µM*	16µM*	·	37	-62%	4%
CN1CCN(C(=O)c2cc3c(c(-c4cccc(-c5cccnc5)c4)n2)[C@@H](CCO)N(C(=O)CC2CC2)C3)CC1	-18%	-22%	·	-23	·	·
CCOC(=O)C1CCCN(C(=O)c2ccc(C(=O)c3ccccc3)cc2)C1 (stereo unspecified)	-20%	?	3%	-12	-30%	-20%
CC1=C(C(=O)OCc2ccc3c(c2)OCO3)C(c2ccccc2OCc2ccccc2)NC(=O)N1 (stereo unspecified)	?	26µM*	-3%	-50*	-3%	-25%
CCN(CC)c1ccc(/C=C/c2cc(-c3ccccc3)c3ccccc3n2)cc1	-51%	26µM*	i	34	3%	51%
CCOc1ccc(NC(=O)CC2Nc3cccc4cccc(c34)NC2=O)cc1 (stereo unspecified)	?	16µM*	·	·	-17%	?
O=C(O)c1cn(-c2ccccc2)nc1-c1cccnc1	3%	-21%	1%	4	-3%	15%
CCOc1ccc(-n2c(-c3ccc(C)cc3)nc3c(cnn3-c3ccccc3)c2=O)cc1	-26%	?	·	·	-16%	-21%
N#CC1=C(S)N(c2ccc(F)cc2)C(c2cccs2)NC1=O (stereo unspecified)	8.2µM*	?	1%	13	13%	1%
O=C(Cn1cc(SCc2ccc(C(F)(F)F)cc2)c2ccccc21)N1CCCCCC1	18µM*	?	·	·	-29%	?
Cc1nc2nc(SCC(=O)NCc3ccccc3Cl)nn2c(C)c1Cc1ccccc1	?	?	·	·	-17%	?
CCN(CC)CCCNC(=O)c1csc(Nc2cccc3ccccc23)n1	-12%	-25%	-2%	-16	-32%	-9%
Cc1ccc2c(c1)sc1nc(-c3cc4cc(Cl)ccc4oc3=O)cn12	14%	-12%	·	·	5%	23%
CN(C(=O)c1ccc(COc2ccccc2Br)o1)c1ccccc1	-21%	-6%	-3%	0	-3%	-5%
Nc1c(N(CCC2=CCCCC2)C(=O)COc2ccc(F)cc2)c(=O)[nH]c(=O)n1Cc1ccccc1	?	?	6%	?	8.9µM*	7.9µM*
Cc1ccc(-c2noc(-c3nnn(CC(=O)Nc4cc(Cl)ccc4C)c3N)n2)cc1	20%	1%	·	·	7%	·
O=C1C=CN(C2OC(CO)C(O)C2O)C(=O)C1 (stereo unspecified)	8.2µM*	3.7µM*	·	-9	6%	-4%
COc1ccc(NC(=O)Cc2nnc(SCC(=O)NC3CCCC3)n2C)cc1	-11%	-5%	3%	12	12%	3%
CC(=O)N1CCc2c(sc3c2c(=O)n(Cc2ccccc2)c(=O)n3Cc2ccc(Cl)cc2)C1	?	29µM*	·	·	-4%	-5%
O=[N+]([O-])c1cc(-c2nc(-c3ccccc3)no2)ccc1NCC1CCCO1 (stereo unspecified)	?	?	·	·	-6%	-9%
COc1cccc(-n2cc(C(=O)OCc3ccc(Cl)cc3)c3ccccc3c2=O)c1	?	?	·	·	1%	17%
CS(=O)(=O)Nc1cccc(C2=NN(C(=O)CCCC(=O)O)C(c3cccs3)C2)c1 (stereo unspecified)	7%	-3%	4%	22	0%	-5%
SMILES	DT40 TDP1 CPT	DT40 TDP1 no CPT	S-ASM inh	IL-1B inflam inh	HepG2 tox	TGFb inhibitor
CC(=O)c1ccc(NC(=O)c2ccc(CN3C(=O)CCn4nc(C)cc43)cc2)cc1	-10%	-5%	·	·	7%	-20%
COc1ccc(C(=O)NCCCN2CCCC2=O)cc1S(=O)(=O)N1CCOCC1	-3%	8%	·	-13	0%	1%
O=C(O)C(C(=O)/C=C/c1ccco1)=C1SCCS1	-15%	?	-7%	4	-7%	-24%
CC(=O)c1ccc(S(=O)(=O)N(CC(=O)NC2CC2)Cc2ccc(F)cc2)cc1	-5%	-3%	1%	-11	1%	11%
CC(=O)c1cccc(NC(=O)Cn2cnc(S(=O)(=O)N3CCOCC3)c2)c1	-11%	14%	11%	7	-1%	11%
Cc1cnc(-n2ncc(C(=O)NCCN3CCOCC3)c2C2CC2)nc1-c1cccs1	21%	-22%	·	·	·	·
O=C1C=CC(=O)N1c1ccc(O)cc1	2.6µM*	2.3µM*	-2%	-8	7.9µM*	?
CC1=CC(=NOC(=O)c2cccc([N+](=O)[O-])c2)C=C(C)C1=O	18µM*	12µM*	-4%	-85*	-19%	-7%
CCOc1ccc(-c2nnc3sc(COc4ccccc4)nn23)cc1	?	?	-20%	15	5%	-14%
O=C(/C=C/c1ccc(Cl)cc1Cl)n1cccn1	?	?	-2%	-61*	-21%	-9%
CNC(=S)Nc1ccc(C(N)=O)cc1	5%	-24%	1%	40	-1%	-16%
CN(C)S(=O)(=O)c1ccc(N2CCN(S(=O)(=O)c3ccc(F)cc3)CC2)c(Cl)c1	18µM*	18µM*	-2%	-25	-58%	?
CCC(=O)NC1=C(Nc2ccc(N)cc2)C(=O)c2ccccc2C1=O	?	8.2µM*	0%	-3	-21%	-24%
O=c1cc(-c2ccccc2)cc(-c2ccccc2)n1O	21µM*	16µM*	-8%	120	-8%	?
c1ccc(-c2ccccc2OCCCN2CCCCCC2)cc1	?	?	-2%	?	-19%	-13%
